In PubChem BioAssay (NCATS):
Inconclusive results are not listed. A call without a number means that no potency is given here. Activity calls are given as the source filed them. Calls come from the whole dose curve; as a rule, active = well fitted inhibition curve with a large enough effect; inconclusive = small, poorly fitted or top-dose-only effect; inactive = no such curve, though single readings can be large or run the other way.

What was measured:
[1] = tested on: Zika virus NS2B-NS3 protease (unlinked complex); assay: Primary screen GU Rhodamine qHTS for Zika virus inhibitors: Unlinked NS2B-NS3 protease assay (AID 1347159); note: nearly all actives have a fitted effect of over 60% in size
Outline: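 Noncovalent NS2B hydrophilic domain–NS3 protease domain complex (25 nM) preincubated 15 min at room temperature with compounds (up to 114 microM) in 10 mM Tris-HCl pH 8.0, 0.01% Tween 20; 1.5 microM Rhodamine110 substrate added, fluorescence change over 15 min fitted to Hill equation.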

[2] = tested on: Zika virus NS2B-NS3 protease (linked construct); assay: Primary screen NINDS Rhodamine qHTS for Zika virus inhibitors (AID 1347160); note: nearly all actives have a fitted effect of over 55% in size
Outline: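 Purified linked NS2B-NS3 protease (NS2B hydrophilic domain joined to NS3 protease by flexible linker), 25 nM in 10 mM Tris-HCl pH 8.0, 0.01% Tween 20. Compounds titrated, 15 min preincubation at room temperature; 1.5 microM Rhodamine110 substrate, FITC fluorescence change over 15 min.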

For `CNC(=O)O[C@H]1COc2ccc(N3CCN(C4COC4)CC3)cc2[C@@H]1NC(=O)c1ccc(F)cc1`, the Potency [1] was “inactive” and the Potency [2] was “inactive”.

In the case of `CCC(=O)O[C@]1(C(=O)CCl)[C@@H](C)C[C@H]2[C@@H]3C[C@H](F)C4=CC(=O)C=C[C@]4(C)[C@@]3(F)[C@@H](O)C[C@@]21C`, the Potency [1] is reported as “inactive” and the Potency [2] is reported as “inactive”.

`O=c1c2ccccc2nc2n1CCC2O` (configuration not stated) was tested, and the Potency [1] was “inactive” and the Potency [2] was “inactive”.

`O=C(C1CC1)N1CC[C@@H](Cc2n[nH]c(=O)n2-c2ccc(-c3ccc4occc4c3)cc2)C1` was tested, and the Potency [1] was “inactive” and the Potency [2] was “inactive”.

`C[C@@H](Nc1cc(NS(=O)(=O)N2CCC2)nc(SCc2cccc(F)c2F)n1)[C@@H](O)CO` was tested, and the Potency [1] was “inactive” and the Potency [2] was “inactive”.

`NC1CCC(N[C@@H]2C[C@H]2c2ccccc2)CC1` (some centres not stated) was tested, and the Potency [1] was “inactive” and the Potency [2] was “inactive”.
